Bioassay records (PubChem BioAssay)
Rpn11 inh: Rpn11 (human) deubiquitinase inhibition; actives 0.59% (n = 360,000); O00487; inhibition, % at 20 µM; human 26S proteasome, Ub4-pepOG fluorescence polarization; 20S core pre-blocked with epoxomicin;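 active = inhibition at 20 µM, scaled to each plate's controls, above about 33%, limit read from the data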
Target sequence (O00487 whole entry, looked up): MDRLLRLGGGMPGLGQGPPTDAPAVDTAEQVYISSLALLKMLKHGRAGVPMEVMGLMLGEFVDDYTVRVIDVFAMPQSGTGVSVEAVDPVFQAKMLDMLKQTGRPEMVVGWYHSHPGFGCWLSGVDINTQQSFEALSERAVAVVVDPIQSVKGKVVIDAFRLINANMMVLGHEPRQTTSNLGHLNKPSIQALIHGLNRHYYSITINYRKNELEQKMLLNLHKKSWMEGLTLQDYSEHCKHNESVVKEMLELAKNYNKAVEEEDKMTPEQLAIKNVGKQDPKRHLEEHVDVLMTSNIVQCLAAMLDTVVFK
Myeloid diff 2: compounds promoting myeloid differentiation. ER-HoxA9 myeloid progenitors, lysozyme-GFP differentiation, flow cytometry. calls only at 10 µM. actives 1% (n = 360,000);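 active = normalized GFP-positive differentiation at or above the plate's own cutoff, the solvent-only control mean plus 3 SD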;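 note: cells exposed to compound for four days before flow analysis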
TPT1 inhibitor: inhibitors of Candida albicans tRNA 2'-phosphotransferase TPT1; recombinant caTPT1, FP RNA substrate dephosphorylation; inhibition, % at 5 µM; actives 0.81% (n = 300,000);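 active = inhibition above the mean of all tested compounds plus 3 SD, set per screening campaign, cut at about 24% in these data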
HNF4A DNA FP: change in binding of human HNF4 alpha to DNA; P41235; HNF4a-FITC DNA binding, fluorescence polarization, 1 h; activity change, % at 10 µM; actives 0.3% (n = 360,000); AID 1224865; in the data active = activity change above about 30%, passing the limit was not always enough
Rpn11 inh conf: confirmation of human proteasome Rpn11 inhibitors; shares compounds with Rpn11 inh; purified human 26S proteasome, Ub4-pepOG fluorescence polarization; proteasome pretreated with epoxomicin; inhibition, % at 20 µM; actives 29% (n = 1,900); AID 602318
MMP-2 inh: blocks human MMP-2, flagging nonselective RPN11 hits; shares compounds with Rpn11 inh; recombinant MMP-2, FRET peptide cleavage fluorescence; inhibition, % at 20 µM; actives 4% (n = 1,900); AID 602330;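 note: human MMP-2 activated beforehand with APMA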
Thrombin FP: counter-screen for RPN11 inhibitors: inhibition of bovine thrombin | actives 13% (n = 1,900) | bovine thrombin cleavage of Ub4-pepOG, fluorescence polarization | AID 602333 | inhibition, % at 20 µM | shares compounds with Rpn11 inh;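 active = mean inhibition at least 40% at 20 µM, or signal 3 deviations below plate average, so some actives read negative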
Large screens that a line does not name were inactive (follow-up assays come after a bar, where shown). In the library only some 2.1% were active in any assay of this set; here they are far more common. Cut-off read from the data, not from the text of the source, unless noted: active = inhibition above about 40%; inactive = the rest.

O=C(CN(C(=O)c1csnn1)c1ccc2c(c1)OCCO2)NCc1ccc(F)cc1	Rpn11 inh 48 | Rpn11 inh conf inactive | MMP-2 inh inactive | Thrombin FP inactive
COc1ccc(CN2C(=O)c3cccnc3C2Nc2ccc(C)cc2)cc1 (stereo not given)	Rpn11 inh 47 | Rpn11 inh conf inactive | MMP-2 inh inactive | Thrombin FP inactive
Cc1cc(=O)oc2c(C)c(OC(C)C(=O)NCCN3CCOCC3)ccc12 (stereo not given)	none
Cc1c2ccccc2c(C)c2c1ccc1ccccc12	none
O=C(N/N=C/c1ccc(OC(=O)c2ccc3c(c2)OCO3)cc1)c1cncc(Br)c1	Rpn11 inh active | Rpn11 inh conf inactive | MMP-2 inh inactive | Thrombin FP inactive
Cc1cc(OCCCCN2C(=O)NC(C)(C)C2=O)cc(C)c1Cl	none
O=C(Nc1ccc(Cl)c([N+](=O)[O-])c1)c1ccc2c(c1)OCCO2	none
O=C1Nc2cc(C(=O)NCCN3CCCCCC3)ccc2S/C1=C\c1ccccc1	none
COCCCn1c(=O)/c(=C\c2ccccc2OC(F)F)s/c1=C(/C#N)C(N)=O	Rpn11 inh 49.3 | Rpn11 inh conf inactive | MMP-2 inh inactive | Thrombin FP inactive
COc1ccc(Cn2nnnc2C(c2cc(OC)ccc2OC)N2CCC(C(N)=O)CC2)cc1 (stereo not given)	Rpn11 inh 124.9 | Rpn11 inh conf inactive | MMP-2 inh inactive | Thrombin FP inactive
CN(C)C(=O)CCSc1nnc(-c2ccco2)o1	Rpn11 inh 32 | Rpn11 inh conf inactive | MMP-2 inh inactive | Thrombin FP inactive
COc1ccccc1N1CCN(C(=O)C(C)CS(=O)(=O)c2ccc3c(c2)NC(=O)CS3)CC1 (stereo not given)	none
COc1cc(NC(=O)c2nccnc2N)cc(C(=O)Nc2cccc(C(F)(F)F)c2)c1	none
CCC(C)Sc1ccc([C@@H]2[C@H]3C(=O)N(CC)C(=O)[C@H]3[C@]3(C(=O)OC)CCCCN23)cc1 (stereo not given in full)	Rpn11 inh 50 | Rpn11 inh conf 105 | MMP-2 inh inactive | Thrombin FP 69
CCOCCCNC(=O)N[C@@H](Cc1ccccc1)C(=O)OC	Rpn11 inh 57.6 | Rpn11 inh conf inactive | MMP-2 inh inactive | Thrombin FP inactive
COc1ccc(CNC(=O)C[C@H]2C[C@H](C(=O)N3CCCCC3)[C@@]3(CCc4ccccc4)c4[nH]c5cc(-c6ccco6)ccc5c4CCN3C2=O)cc1OC	Rpn11 inh 56.5 (no result: TPT1 inhibitor) | Rpn11 inh conf inactive | MMP-2 inh inactive | Thrombin FP inactive
O=S(=O)(NC1CCCCC1)c1ccc(Br)cc1	none
NC(=O)NC(=O)CC1S/C(=N/N=C2\CSC(=O)N2)NC1=O (stereo not given)	none
COc1cccc(/C=N/N2C(=O)CSC2=S)c1O	none
O=C(NCCCN1CCOCC1)C(=O)N/N=C/c1cccc2ccccc12	none
CCc1ccccc1NC(=O)Cn1nnc(-c2cccs2)n1	none
CCN1CCN(Cc2ccc(NC(=O)c3ccc(C)c(NC(=O)c4ccno4)c3)cc2C(F)(F)F)CC1	Myeloid diff 2 inconclusive
Cc1ccc(-n2c(SCC(=O)NCC3CCCO3)nc3ccccc3c2=O)cc1 (stereo not given)	none (no result: TPT1 inhibitor)
CCOC(=O)C1=C(C)Nc2sc(C(=O)c3ccc(C)cc3)c(N)c2C1c1ccc(C(=O)OC)cc1 (stereo not given)	Rpn11 inh 41 | Rpn11 inh conf inactive | MMP-2 inh 41 | Thrombin FP inactive
COc1ccccc1/C=C1/SC(=S)N(CCC(=O)Nc2cccnc2)C1=O	none
COc1ccc(CCNC(=O)c2ccc3c(c2)NC(=O)C(C(C)C)N3)cc1OC (stereo not given)	none
CCOC(=O)C1=C(C)Nc2nnnn2C1c1cccc(OC)c1OC (stereo not given)	Rpn11 inh active | Rpn11 inh conf inactive | MMP-2 inh inactive | Thrombin FP inactive
S=c1[nH]nc(-c2cc(-c3ccccc3)n[nH]2)n1/N=C/c1ccc(Br)s1	Rpn11 inh active | Rpn11 inh conf 91 | MMP-2 inh inactive | Thrombin FP 49
Cc1cc(C(=O)NCc2ccc(F)cc2)n(-c2ccccc2)n1	none
CCOC1=C/C(=C/c2c(N)n3nc(CC(=O)N4CCCCC4)sc3nc2=O)C=CC1=O	Rpn11 inh 78.9 | Rpn11 inh conf 43.9 | MMP-2 inh inactive | Thrombin FP inactive
C[n+]1c(/C=C/c2ccc(O)cc2)ccc2ccccc21	none
CC(O)c1cccc(-c2ccc(CN3C[C@]4(CO)O[C@@H](CO)C[C@@H]4S3(=O)=O)cc2)c1 (stereo not given in full)	none (no result: TPT1 inhibitor)
O=C(/C=C/c1ccccc1Cl)Nc1ccc2c(c1)C(=O)NC2=O	Rpn11 inh 54.0 | Rpn11 inh conf 57.4 | MMP-2 inh inactive | Thrombin FP inactive
O=C(COC(=O)c1ccc(F)c(S(=O)(=O)N2CCOCC2)c1)c1ccc(Cl)cc1	none (no result: TPT1 inhibitor)
COc1cccc(C(=O)Nc2cccc(-c3ccccc3)c2)c1	Rpn11 inh 49 | Rpn11 inh conf inactive | MMP-2 inh inactive | Thrombin FP inactive
CSc1nc(O)c(/C=C2\C=Nc3ccccc32)[nH]1	none
CC(=O)Nc1ccc(N/C=C/C(=O)c2ccc(Cl)cc2)cc1	Rpn11 inh 98 | Rpn11 inh conf inactive | MMP-2 inh inactive | Thrombin FP inactive
COc1ccc(C(C(=O)NC(C)(C)C)N(Cc2ccccc2)C(=O)CCC(=O)Nc2cc(C)on2)cc1 (stereo not given)	none
COc1ccc(-n2c(SCC(=O)NCC3CCCO3)nc3ccccc3c2=O)cc1Cl (stereo not given)	Rpn11 inh 47.2 (no result: TPT1 inhibitor) | Rpn11 inh conf inactive | MMP-2 inh inactive | Thrombin FP inactive
CCCCn1c2nc3ccccc3nc2c2c(=O)n(CCC(C)C)cnc21	none
Cc1cc(/C=C(/C#N)c2nc3ccccc3[nH]2)c(C)n1-c1ccccc1C(=O)O	Rpn11 inh 55 | Rpn11 inh conf 75 | MMP-2 inh inactive | Thrombin FP 51
COc1ccc2nc(/C(C#N)=C\c3ccc(C(=O)O)cc3)[nH]c2c1	Rpn11 inh 43.0 | Rpn11 inh conf inactive | MMP-2 inh inactive | Thrombin FP inactive
COc1ccc(C2=NN(C(C#N)c3ccc(OC)c(OC)c3)C(c3ccccc3)C2)cc1 (stereo not given)	Rpn11 inh 65.7 | Rpn11 inh conf inactive | MMP-2 inh inactive | Thrombin FP inactive
COc1ccc(CN2CCNC(=O)C2CC(=O)N(C)Cc2nccn2C)cc1OC (stereo not given)	Rpn11 inh 47 | Rpn11 inh conf inactive | MMP-2 inh inactive | Thrombin FP inactive
COc1cccc(C2c3c(C)nn(-c4ccc([N+](=O)[O-])cc4)c3N=C3C(=O)Nc4ccccc4N32)c1 (stereo not given)	Rpn11 inh 46, HNF4A DNA FP 57 | Rpn11 inh conf inactive | MMP-2 inh inactive | Thrombin FP inactive
Fc1ccc(N2CCN(C3=Nc4cccc5cccc3c45)CC2)cc1	Rpn11 inh 41.8 | Rpn11 inh conf inactive | MMP-2 inh inactive | Thrombin FP inactive
CCNC(=S)/N=C(\N)Nc1nc(C)c2cc(C)ccc2n1	Rpn11 inh 44 | Rpn11 inh conf inactive | MMP-2 inh inactive | Thrombin FP inactive
